# BAZ2B inh: blocks human BAZ2B. AlphaScreen BAZ2B-H3K14Ac peptide displacement. Potency, µM (highest dose often 114 µM), inactives show at the top dose activity change, negative = inhibition, hits mostly inhibitors. 360,000 tested, 4.4% active; note: % is set by controls: 0 for no effect and ±100 for the full control effect; nearly all actives have a fitted effect of over 60% in size
#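 In this displacement format the biotinylated H3(5-23) peptide acetylated at Lys14 serves as ligand at 50 nM, with BAZ2B at 50 nM in PBS pH 7.4 containing 0.01% Tween-20. Donor and acceptor beads are 10 ug/mL final.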
# G9a block: inhibitors of human histone lysine methyltransferase G9a; 350,000 tested, 8.8% active; Q96KQ7; G9a H3K9 monomethylation, AlphaScreen, 2 h; Potency, µM (highest dose often 102 µM), inactives show top-dose activity, negative = inhibition, usual class: inhibitors; note: % is set by controls: 0 for no effect and ±100 for the full control effect; nearly all actives have a fitted effect of over 75% in size
# Target sequence (Q96KQ7 913-1193 limits assumed): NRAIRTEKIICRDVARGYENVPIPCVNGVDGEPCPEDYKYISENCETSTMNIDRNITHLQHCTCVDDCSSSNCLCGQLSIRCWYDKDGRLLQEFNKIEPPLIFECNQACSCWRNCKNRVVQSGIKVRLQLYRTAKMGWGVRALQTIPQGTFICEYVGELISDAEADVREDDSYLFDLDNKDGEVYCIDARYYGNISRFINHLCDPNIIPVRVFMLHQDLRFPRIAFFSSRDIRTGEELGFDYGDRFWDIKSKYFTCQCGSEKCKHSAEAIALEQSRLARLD
#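 Step 1: enzyme (final 20 nM) with compound, 15 min RT. Step 2: substrate peptide 500 nM and SAM 20 uM, 2 h RT. Step 3: anti-H3K9me1 antibody and AlphaScreen beads, 10 min, then plate read.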
# HP1b binding inh: HP1-beta chromodomain-methylated histone interaction inhibition; AlphaScreen HP1-beta / biotin-H3K9me3 peptide binding; 390,000 tested, 0.56% active; AID 540317; Potency, µM (top dose mostly 114 µM), inactives show at the top dose activity change, negative = inhibition, usual class: inhibitors; note: nearly all actives have a fitted effect of over 70% in size
# Target sequence (P83916 whole entry, looked up): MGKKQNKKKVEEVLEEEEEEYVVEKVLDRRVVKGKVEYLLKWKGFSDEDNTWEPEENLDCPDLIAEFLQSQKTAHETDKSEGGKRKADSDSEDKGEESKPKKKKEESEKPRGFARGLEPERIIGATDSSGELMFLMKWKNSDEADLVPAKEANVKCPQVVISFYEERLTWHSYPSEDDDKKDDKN
#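 HP1-beta protein (50 nM final) preincubated 30 min at room temperature with biotinylated H3(1-18)K9me3 peptide (50 nM) in PBS pH 7.4, 0.01% Tween-20, then compound added for 30 min. AlphaScreen streptavidin donor/nickel chelate acceptor beads (10 ug/mL final), 30 min dark, luminescence read.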
# JMJD2A Tudor inh: JMJD2A Tudor domain (human) inhibition | O75164 | AlphaScreen JMJD2A-Tudor / H3K4me3 peptide binding | Potency, µM (titrated, usually from 114 µM), inactives show top-dose activity change, negative = inhibition, most hits filed as inhibitors | 390,000 tested, 4.4% active | AID 504339; note: % is set by controls: 0 for no effect and ±100 for the full control effect; nearly all actives have a fitted effect of over 50% in size
# PLK1 PBD inh: PLK1 (human) polo-box domain binding inhibition; P53350; Plk1 PBD binding of FITC phosphopeptide, fluorescence polarization; Potency, µM, for the others: max response, negative = inhibition, actives largely listed as inhibitors; 360,000 tested, 2.8% active; note: series mostly up to about 57 µM; % is set by controls: 0 for no effect and ±100 for the full control effect; nearly all actives have a fitted effect of over 65% in size
# Sfp PPTase inh: blocks B. subtilis Sfp PPTase activity. Q9F4F7. Biochemical Sfp PPTase activity, qHTS. Potency, µM, for the others: largest response in the series, negative = inhibition, most hits filed as inhibitors. 310,000 tested, 3.5% active;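 note: the enzyme is Sfp with the accession as filed and its product quenches rhodamine fluorescence; 0% = enzyme reaction without inhibitor and -100% = no enzyme wells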
#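 Sfp 15 nM + cpd, 15 min RT; start w/ rhodamine-CoA 5 uM, BHQ-2-YbbR 12.5 uM (final); 50 mM Hepes pH 7.6, 10 mM MgCl2, 0.01% NP-40, 0.01% BSA; read 525/598 nm at 0 and 30 min.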
# An asterisk follows results filed as active; u = inconclusive; x = no result given; [ ] = another dose, or the depositor's remark. A selection: hits, their analogues and other compounds. The true share with any hit is near 12%. Calls come from the whole dose curve; as a rule, active = well fitted curve in the direction sought with a large enough effect; inconclusive = small, poorly fitted or top-dose-only effect, or another doubt; inactive = no such curve, though single readings can be large; an effect the other way counts as inactive or inconclusive. Potency is the fitted concentration of half-maximal effect.
SMILES,BAZ2B inh,G9a block,HP1b binding inh,JMJD2A Tudor inh,PLK1 PBD inh,Sfp PPTase inh
CN1CCN(C(=O)c2cn(C)c3ccc(S(=O)(=O)N(C)C4CCCCC4)cc3c2=O)CC1,-28%,56µM*,20%,-27%,-35%,14%
CCOC(=O)C(C)NC(=O)c1c2c(nc3ccccc13)C(=O)N(C1CCCCC1)C2 (stereo not given),-12%,2%[59 µM],39%,-16%,x,x
COCCN1C(=O)N[C@@H](CCc2ccccc2)C(C(C)=O)=C1C,13%,11%,27%,-14%,-8%,u
Fc1ccc(/C=N/n2c(C3CCCCC3)n[nH]c2=S)cc1,-38%,7.1µM*,u,56µM*,u,u
O=C(CCn1c(=O)oc2ccccc21)n1c(=O)oc2ccccc21,-35%,79µM*,34%,-11%,-27%,-3%
CCCn1cnc2cc(NCc3ccc(Br)cc3)ccc21,45µM*,45µM*,u,16µM*,-8%,-9%
C[C@@H]1CN(Cc2nc(-c3ccc(Cl)cc3)no2)C[C@H](C)O1,-2%,x,46%,5%,-2%,-1%
CCCc1cc(=O)oc2cc(C)cc(OCC(=O)N[C@@H](CSCc3ccccc3)C(=O)O)c12,2%,x,32%,-13%,-1%,8%
Cc1ccc(S(=O)(=O)N2CCN(C(=S)NCC3CCCO3)CC2)cc1 (stereo not given),-7%,-2%,30%,-14%,-4%,x
O=C(Nc1ccc(F)cc1F)c1ccc(-n2cnnc2)cc1,4%,8%[59 µM],28%[57 µM],-6%,x,x
CC(C)(C)C(=O)/C(C#N)=C/c1cccs1,-27%,2%,-5%,-16%,-10%,8%
CCc1ccc(-n2nc3ccc(NC(=O)c4cc5ccccc5o4)cc3n2)cc1,1%,2%[59 µM],30%,8%,x,x
Cc1ccc(CN2CCNC(=O)C2CC(=O)NC2CCCCCC2)cc1 (stereo not given),-23%,56µM*,57%,-23%,-14%,8%
CCOc1ccc(OCC)c(Nc2nc3ccc(Cl)cc3n3cnnc23)c1,-2%,14%[59 µM],22%,-4%,x,x
O=c1c(-c2cc(F)cc(F)c2)nc2cnc(N3CCOCC3)nc2n1Cc1ccc(F)cc1,x,6%[0.501 µM],x,x,x,27%
CCOC(=O)C1=C(C)OC(N)=C(C#N)C1c1c(C)nn(-c2ccccc2)c1Cl (stereo not given),-11%,u,44%,u,-27%,56µM*
CCCCn1c(=O)c2ccccc2n2c(=S)[nH]nc12,u,1.3µM*,-19%,3.5µM*,27µM*,u
COC(=O)c1c(NC(=O)c2ccc(S(=O)(=O)N3CCCCC3)cc2)sc2c1CCN(C)C2,4%,u,34%,-4%,x,x
COc1cc(NC(=S)N2CCN(C)CC2)cc(OC)c1,29%,-2%[0.501 µM],21%,-17%,-10%,5%
Cn1c(SCC(=O)O)nnc1-c1ccc2ncccc2c1,-3%,-20%,x,x,x,11%
Cc1cc(N)ccc1N=Nc1c(C)n(C)n(-c2ccccc2)c1=O,-9%,17%[59 µM],5%,u,-14%,7%
Cc1ccc(-n2ncc(C(=O)NCCN3CCC(Cc4ccccc4)CC3)c2C2CCN(C(=O)OC(C)(C)C)CC2)cc1,-34%[57.1 µM],u,2%,u,x,x
CC(C)n1c(=S)[nH]c2ccccc21,-22%,u,-19%,79µM*,25µM*,79µM*
Cc1ccc2c(c1)-c1c(cnn1CC(=O)N1CCN(c3ccccc3F)CC1)CO2,0%,11%[59 µM],28%,3%,x,x
Cc1cccc(N(CC(O)Cn2c3ccccc3c3ccccc32)S(=O)(=O)c2ccc(F)cc2)c1 (stereo not given),-11%,-10%[59 µM],23%,-12%,x,x
SMILES,BAZ2B inh,G9a block,HP1b binding inh,JMJD2A Tudor inh,PLK1 PBD inh,Sfp PPTase inh
COc1ccc(OC)c(CCNC(=O)C(C)n2nc(C)c3c(C)n(-c4ccccc4)nc3c2=O)c1 (stereo not given),-26%,49%,9%,u,27µM*,16%
Fc1ccc(C2=NC(c3cccc(C(F)(F)F)c3)=Nc3ccccc3N2)cc1,-21%,-3%[59 µM],21%,-24%,x,x
O=C(COc1ccccc1[N+](=O)[O-])Nc1ccc2c(c1)CCC2,-20%,17%[12.7 µM],47%,-10%,2%,x
Fc1ccccc1-c1ccc(-c2nc3ccc(Cl)cn3c2Nc2ccc(Cl)cc2)o1,x,x,u,45µM*,x,x
CC[n+]1c(/C=C/N(C)c2ccccc2)oc2ccc(F)cc21,-32%,8.9µM*,-3%,79µM*,u,50µM*
O=[N+]([O-])c1ccc(-c2csc(Nc3ccccc3)[n+]2Cc2ccccc2)cc1,40µM*,u,16µM*,18µM*,3%,-10%
COc1ccc(/C=C/c2nc(S(=O)(=O)c3ccccc3)c(NCCCN(C)C)o2)cc1OC,-6%,79µM*,63%,-8%,u,2%
CC(C)Cn1c(-c2ccc(F)cc2)n[nH]c1=S,5%,u,u,7.9µM*,-24%,-67%
O=C(c1ccc(-c2ccccc2Cl)s1)N1CCOCC1,x,x,64%,-3%,-4%,x
COc1ccc(NC(=O)CSc2nnc(Cc3cccn3C)n2-c2ccc(F)cc2)cc1,u,71µM*,17%,-27%,u,7%
Cc1cccc(-c2oc(C)c(C)[n+]2[O-])c1,-4%,u,2%,45µM*,-13%,2%
CCC(C(=O)NCCN1CCOCC1)n1c2ccccc2c2nc(=O)cc(C)n21 (stereo not given),-16%,23%,18%,-8%,-10%,8%
O=C(O)CN1C(=O)C2C3CC(C2C1=O)C1C(c2ccc(Cl)cc2)c2sc(=O)[nH]c2SC31 (stereo not given),-26%,50µM*,-1%,-17%,-16%,-22%
CCCN(Cc1cccs1)C(=O)Nc1ccc(Br)cc1F,-4%,-10%[59 µM],23%,-10%,x,x
Cc1cccc(CSc2nc3c(sc4ccccc43)c(=O)n2CCC(=O)NC(C)C)c1,18%,-7%[59 µM],65%,-7%,x,x
COc1cccc(COCC(O)CN2CCC(C(N)=O)CC2)c1 (stereo not given),-15%,0%,16%,-2%[57.1 µM],-7%,7%
O=C(CSc1nnc(SCc2ccc(Cl)cc2)s1)N/N=C/c1ccc(C(=O)O)cc1,-17%,x,26%,-18%,67µM*,4%
CC1CCN(c2ccc(NC(=S)NC(=O)c3ccco3)cc2)CC1,8.9µM*,-40%[12.7 µM],-7%,u,-7%,-6%
Cc1cc(/C=N/NC(=O)C(O)(c2ccccc2)c2ccccc2)c(C)n1-c1cccc(C(=O)O)c1,56µM*,40µM*,-4%,u,-21%,40µM*
COc1ccc(N(C(=O)c2ccco2)C(C(=O)NC2CCCC2)c2cc(OC)c(OC)c(OC)c2)cc1 (stereo not given),1%,-1%,26%,-2%,6%,24%
Cn1c2ccccc2c(=O)c2cc(NCCCN3CCOCC3)ccc21,x,x,18%,-13%,-6%,x
Cn1c(-c2ccncc2)nc2ccccc21,10%,1%[0.501 µM],19%,-14%,-8%,24%
CC1(C)CC(=O)C2=C(C1)Nc1ccccc1N=C2,-30%,8.9µM*,x,x,x,40µM*

# From PubChem
